Data on 16 molecules can be found in PubChem BioAssay AID624167 (Sanford-Burnham Center for Chemical Genomics, 2012).

By inhibition is commonly meant the relative decrease from the control value, in per cent.

Structures are written as SMILES.

This test is described as follows: Peg3 promoter luciferase inhibitors, potency, dose response, cell-based, HeLa, CREF/GAPDH counter-screen panel (AID 624167). The conditions noted are these: CREF/GAPDH counter-screens; run 2, dose range 1, at 100 µM (top of the series).
Turning to `O=C(N/N=C/c1cc([N+](=O)[O-])ccc1O)c1ccc(COc2ccc3c(c2)CCC3)o1`, the inhibition is -2.8%. In the case of `COc1cc(/C=C2\SC(=Nc3ccccc3OC)NC2=O)ccc1O` it was 39.3%. In the case of `CN(C)c1c([N+](=O)[O-])cc(N2C(=O)C=CC2=O)cc1[N+](=O)[O-]` it was 98.5%. On to `COc1cc(C(=O)N/N=C(\c2ccccc2)c2ccccn2)cc(OC)c1OC`, for which the inhibition was found to be 11.7%. In the case of `O=C(N/N=C\c1c(O)ccc2ccccc12)c1cncc(Br)c1` it was 72.8%; in that of `Cc1cc(NC(c2ccc(Cl)cc2)c2ccc3cccnc3c2O)no1` (stereo unspecified), 55.8%; in that of `CN(O)C(=S)c1ccccc1`, 14.9%. The value for `O=C(CNc1ccccc1)N/N=C/c1c(O)ccc2ccccc12` was 63.7%; that for `C=CCn1c(COc2ccccc2)nnc1SC(C)C(=O)N/N=C/c1cc(Cl)ccc1O` (stereo unspecified) was 59.9%; that for `O=C(CNC(=O)C(c1ccccc1)c1ccccc1)N/N=C/c1ccc(O)cc1O` was 22.3%. In the case of `Cc1ccc(OCC(=O)c2cc(C)n(-c3ccccc3)c2C)c([N+](=O)[O-])n1` it was 65.4%; in that of `COc1cc(Nc2c3ccccc3nc3ccccc23)cc(OC)c1OC`, 100%; in that of `Cc1ccc(C(C[N+](=O)[O-])Sc2ccc(N)cc2)cc1` (stereo unspecified), 99.2%. `CS(=O)(=O)c1ccc(-c2cn3cc(C(=O)O)ccc3n2)cc1`: the inhibition stood at 78.3%. In the case of `COc1cccc(/C=N/NC(=O)c2c(C)nc3ccc(Cl)cn23)c1O` it was -51.4%; in that of `COc1ccccc1Nc1nc(-c2sc(NC(=O)c3ccco3)nc2C)cs1`, 19.4%.
